Inconclusive results are not listed. Activity calls are given as the source filed them. Calls follow the shape of the dose curve; as a rule, active = well fitted curve in the direction sought with a large enough effect; inconclusive = small, poorly fitted or top-dose-only effect, or another doubt; inactive = no such curve, though single readings can be large; an effect the other way counts as inactive or inconclusive.
biological target: Cytochrome P450 1A2 (Homo sapiens) (UniProt P05177); test: qHTS for inhibitors of CYPIA2 against the NCATS DSHEA and TCM libraries (AID 1919976); settings: recombinant CYP1A2 enzyme activity, luminescence; series mostly up to 37 µM;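 also: light from luciferin formed by CYP1A2 from a pro-luciferin substrate; % is scaled to controls: 0 for no effect and ±100 for the full control effect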
Sequence (P05177 whole entry, looked up): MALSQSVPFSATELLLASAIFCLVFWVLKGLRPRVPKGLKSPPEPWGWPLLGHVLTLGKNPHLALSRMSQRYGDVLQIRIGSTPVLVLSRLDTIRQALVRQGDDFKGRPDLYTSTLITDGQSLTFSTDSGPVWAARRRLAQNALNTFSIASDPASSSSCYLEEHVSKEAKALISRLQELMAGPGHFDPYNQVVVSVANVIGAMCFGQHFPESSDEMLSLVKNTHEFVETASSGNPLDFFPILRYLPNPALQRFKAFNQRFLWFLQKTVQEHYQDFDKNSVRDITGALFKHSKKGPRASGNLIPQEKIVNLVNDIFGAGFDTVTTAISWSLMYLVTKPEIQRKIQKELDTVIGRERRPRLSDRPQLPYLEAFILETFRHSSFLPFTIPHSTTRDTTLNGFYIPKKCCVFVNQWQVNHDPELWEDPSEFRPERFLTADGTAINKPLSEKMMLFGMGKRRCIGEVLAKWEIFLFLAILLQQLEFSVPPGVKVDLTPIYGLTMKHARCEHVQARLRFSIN
How it was run: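 Enzyme and pro-luciferin substrate, or substrate alone as no-enzyme background, are pre-incubated with test samples for 15 min at room temperature. NADPH regeneration system (1x final) initiates a 30-45 min dark reaction; luciferase detection reagent follows before luminescence reading.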

| SMILES | Potency | activity change, negative = inhibition |
| --- | --- | --- |
| O=C(/C=C/c1ccc(O)c(O)c1)O[C@@H]1CC(C(=O)O)=C[C@@H](O)[C@H]1O | inactive |  |
| CC(C)=CCCC(C)(OC1OC(COC2OC(CO)C(O)C2O)C(O)C(O)C1O)C1CCC2(C)C1C(O)CC1C3(C)CCC(OC4OC(CO)C(O)C(O)C4OC4OC(CO)C(O)C(O)C4O)C(C)(C)C3CCC12C (stereo not drawn) | inactive |  |
| CC[C@H](CC[C@@H](C)[C@H]1CCC2C3CCC4C[C@@H](O)CC[C@]4(C)C3CC[C@@]21C)C(C)C (stereo partly drawn) | inactive |  |
| O=C(O)CC(O)(C(=O)O)C(O)C(=O)O (stereo not drawn) | inactive |  |
| CCCCCC(=O)CC | inactive |  |
| C=C1CC[C@H](O)C/C1=C\C=C1/CCC[C@]2(C)[C@@H]([C@H](C)CC[C@H](C)C(C)C)CC[C@@H]12 | inactive |  |
| CC1(C)C2CCC1(C)C(O)C2 (stereo not drawn) | inactive |  |
| O[C@@H]1[C@@H](O)[C@H](OC/C=C/c2ccccc2)O[C@H](CO[C@@H]2OC[C@H](O)[C@H](O)[C@H]2O)[C@H]1O | inactive |  |
| CC(=O)O[C@H]1[C@H](O[C@H]2CC[C@]34C[C@]35CC[C@]3(C)[C@@H]([C@@]6(C)CC[C@@H](C(C)(C)O)O6)[C@@H](O)C[C@@]3(C)[C@@H]5C[C@H](O[C@@H]3O[C@H](CO)[C@@H](O)[C@H](O)[C@H]3O)[C@H]4C2(C)C)OC[C@@H](O)[C@@H]1O | inactive |  |
| OCC1=C[C@@H](O)[C@@H]2C=CO[C@@H](OC3O[C@H](CO)[C@@H](O)[C@H](O)[C@H]3O)[C@H]12 (stereo partly drawn) | inactive |  |
| CCCCCCCCCC=O | inactive |  |
| CC(=O)OC1CC2CCC1(C)C2(C)C (stereo not drawn) | inactive |  |
| CC(C)=CCCC(C)=CCCC(C)=CCCC=C(C)CCC=C(C)CCC=C(C)C | inactive |  |
| CCCCCCCCCCCCCCCCCCCCCCCCCCCCCCO |  | 15.7% [at 4.62 µM] (inactive) |
| CC(C)c1ccc(C=O)cc1 | inactive |  |
| O=Cc1ccccc1O | inactive |  |
| CC/C=C\C/C=C\C/C=C\C/C=C\CCCCC(=O)O |  | 16.4% [at 4.62 µM] (inactive) |
| C=C1C[C@@]23CC[C@H]4[C@@](C)(CCC[C@@]4(C)C(=O)O[C@@H]4O[C@H](CO)[C@@H](O)[C@H](O)[C@H]4O)[C@@H]2CC[C@]1(O[C@@H]1O[C@H](CO)[C@@H](O)[C@H](O[C@@H]2O[C@H](CO)[C@@H](O)[C@H](O)[C@H]2O)[C@H]1O[C@@H]1O[C@@H](C)[C@H](O)[C@@H](O)[C@H]1O)C3 | inactive |  |
| C=C1C[C@]23CC[C@H]4[C@@](C)(CCC[C@@]4(C)C(=O)O)[C@@H]2CC[C@@]1(O[C@@H]1O[C@H](CO)[C@@H](O)[C@H](O)[C@H]1O[C@@H]1O[C@H](CO)[C@@H](O)[C@H](O)[C@H]1O)C3 | inactive |  |
| Cc1ccc(C(C)C)cc1 | inactive |  |
| OCCc1ccc(O)cc1 | inactive |  |
| CN(CC(=O)O)C(=N)N | inactive |  |
| COc1ccc(C(=O)O)cc1 | inactive |  |
| CC(C)(O)[C@@H]1CC[C@](C)([C@@H]2[C@H](O)C[C@]3(C)C4C[C@@H](O[C@H]5O[C@@H](CO)[C@H](O)[C@@H](O)[C@@H]5O)C5C(C)(C)[C@H](O[C@H]6OC[C@H](O)[C@@H](O)[C@@H]6O)CC[C@]56CC46CC[C@@]23C)O1 (stereo partly drawn) | inactive |  |
| C=CC(=C)CCC=C(C)C | inactive |  |
| CC1=CCC(O)(C(C)C)CC1 (stereo not drawn) | inactive |  |
| CC(C)=CCC[C@](C)(O[C@@H]1O[C@H](CO)[C@@H](O)[C@H](O)[C@H]1O)[C@H]1CC[C@]2(C)[C@@H]1[C@H](O)C[C@@H]1[C@@]3(C)CC[C@H](O)C(C)(C)[C@@H]3[C@@H](O[C@@H]3O[C@H](CO)[C@@H](O)[C@H](O)[C@H]3O[C@@H]3O[C@@H](C)[C@H](O)[C@@H](O)[C@H]3O)C[C@]12C | inactive |  |
| C[C@@H]1O[C@@H](OC[C@H]2OC(Oc3c(-c4ccc(O)c(O)c4)oc4cc(O)cc(O)c4c3=O)[C@H](O)[C@@H](O)[C@@H]2O)[C@H](O)[C@H](O)[C@H]1O (stereo partly drawn) | inactive |  |

test system: not listed separately; test: qHTS Counterscreen for compound interference against the NCATS DSHEA and TCM libraries (AID 1919978); settings: firefly luciferase detection reagent interference, luminescence;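 also: compounds preincubated with 1 µM D-luciferin or buffer before detection reagent; % of control where 0% means no effect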
How it was run: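 Firefly luciferase detection reagent was added after compounds (19.5 nM–39.8 uM final) had been incubated 15 min at room temperature with 1 uM D-luciferin or with 100 mM phosphate buffer alone. Luminescence was read after 30 min at room temperature.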

| SMILES | max response |
| --- | --- |
| O=C(/C=C/c1ccc(O)c(O)c1)O[C@@H]1CC(C(=O)O)=C[C@@H](O)[C@H]1O | 4.08% (inactive) |
| CC(C)=CCCC(C)(OC1OC(COC2OC(CO)C(O)C2O)C(O)C(O)C1O)C1CCC2(C)C1C(O)CC1C3(C)CCC(OC4OC(CO)C(O)C(O)C4OC4OC(CO)C(O)C(O)C4O)C(C)(C)C3CCC12C (stereo not drawn) | 2.08% (inactive) |
| CC[C@H](CC[C@@H](C)[C@H]1CCC2C3CCC4C[C@@H](O)CC[C@]4(C)C3CC[C@@]21C)C(C)C (stereo partly drawn) | -1.23% (inactive) |
| O=C(O)CC(O)(C(=O)O)C(O)C(=O)O (stereo not drawn) | 1.8% (inactive) |
| CCCCCC(=O)CC | -3.61% (inactive) |
| C=C1CC[C@H](O)C/C1=C\C=C1/CCC[C@]2(C)[C@@H]([C@H](C)CC[C@H](C)C(C)C)CC[C@@H]12 | -0.676% (inactive) |
| CC1(C)C2CCC1(C)C(O)C2 (stereo not drawn) | 1.58% (inactive) |
| O[C@@H]1[C@@H](O)[C@H](OC/C=C/c2ccccc2)O[C@H](CO[C@@H]2OC[C@H](O)[C@H](O)[C@H]2O)[C@H]1O | 4.06% (inactive) |
| CC(=O)O[C@H]1[C@H](O[C@H]2CC[C@]34C[C@]35CC[C@]3(C)[C@@H]([C@@]6(C)CC[C@@H](C(C)(C)O)O6)[C@@H](O)C[C@@]3(C)[C@@H]5C[C@H](O[C@@H]3O[C@H](CO)[C@@H](O)[C@H](O)[C@H]3O)[C@H]4C2(C)C)OC[C@@H](O)[C@@H]1O | -3.47% (inactive) |
| OCC1=C[C@@H](O)[C@@H]2C=CO[C@@H](OC3O[C@H](CO)[C@@H](O)[C@H](O)[C@H]3O)[C@H]12 (stereo partly drawn) | 1.01% (inactive) |
| CCCCCCCCCC=O | 0.0179% (inactive) |
| CC(=O)OC1CC2CCC1(C)C2(C)C (stereo not drawn) | 3.9% (inactive) |
| CC(C)=CCCC(C)=CCCC(C)=CCCC=C(C)CCC=C(C)CCC=C(C)C | -1.5% (inactive) |
| CCCCCCCCCCCCCCCCCCCCCCCCCCCCCCO | -2.33% (inactive) |
| CC(C)c1ccc(C=O)cc1 | -3.36% (inactive) |
| O=Cc1ccccc1O | 1.96% (inactive) |
| CC/C=C\C/C=C\C/C=C\C/C=C\CCCCC(=O)O | -1.09% (inactive) |
| C=C1C[C@@]23CC[C@H]4[C@@](C)(CCC[C@@]4(C)C(=O)O[C@@H]4O[C@H](CO)[C@@H](O)[C@H](O)[C@H]4O)[C@@H]2CC[C@]1(O[C@@H]1O[C@H](CO)[C@@H](O)[C@H](O[C@@H]2O[C@H](CO)[C@@H](O)[C@H](O)[C@H]2O)[C@H]1O[C@@H]1O[C@@H](C)[C@H](O)[C@@H](O)[C@H]1O)C3 | 2.19% (inactive) |
| C=C1C[C@]23CC[C@H]4[C@@](C)(CCC[C@@]4(C)C(=O)O)[C@@H]2CC[C@@]1(O[C@@H]1O[C@H](CO)[C@@H](O)[C@H](O)[C@H]1O[C@@H]1O[C@H](CO)[C@@H](O)[C@H](O)[C@H]1O)C3 | -1.97% (inactive) |
| Cc1ccc(C(C)C)cc1 | -0.622% (inactive) |
| Cc1ncc(COP(=O)(O)O)c(C)c1O | -1.84% (inactive) |
| OCCc1ccc(O)cc1 | -3.57% (inactive) |
| CN(CC(=O)O)C(=N)N | -1.47% (inactive) |
| COc1ccc(C(=O)O)cc1 | -1.54% (inactive) |
| CC(C)(O)[C@@H]1CC[C@](C)([C@@H]2[C@H](O)C[C@]3(C)C4C[C@@H](O[C@H]5O[C@@H](CO)[C@H](O)[C@@H](O)[C@@H]5O)C5C(C)(C)[C@H](O[C@H]6OC[C@H](O)[C@@H](O)[C@@H]6O)CC[C@]56CC46CC[C@@]23C)O1 (stereo partly drawn) | 1.31% (inactive) |
| C=CC(=C)CCC=C(C)C | 1.58% (inactive) |
| CC1=CCC(O)(C(C)C)CC1 (stereo not drawn) | 1.58% (inactive) |
| CCCCCC/C=C\CCCCCCCC(=O)O | 0.217% (inactive) |
| CC(C)=CCC[C@](C)(O[C@@H]1O[C@H](CO)[C@@H](O)[C@H](O)[C@H]1O)[C@H]1CC[C@]2(C)[C@@H]1[C@H](O)C[C@@H]1[C@@]3(C)CC[C@H](O)C(C)(C)[C@@H]3[C@@H](O[C@@H]3O[C@H](CO)[C@@H](O)[C@H](O)[C@H]3O[C@@H]3O[C@@H](C)[C@H](O)[C@@H](O)[C@H]3O)C[C@]12C | 0.587% (inactive) |
| C[C@@H]1O[C@@H](OC[C@H]2OC(Oc3c(-c4ccc(O)c(O)c4)oc4cc(O)cc(O)c4c3=O)[C@H](O)[C@@H](O)[C@@H]2O)[C@H](O)[C@H](O)[C@H]1O (stereo partly drawn) | -2.59% (inactive) |

Source: PubChem BioAssay (NCATS)
